Compounds with a hit are over-represented: about 17% of the library has one in this group of screens.
ATXN2 expr inh – inhibitors of ATXN2 expression. Potency, µM (titrated, usually from 57 µM), usual class: inhibitors. HEK-293 ATXN2-luciferase reporter, luminescence, 24 h. actives 0.72% (n = 360,000); note: nearly all actives have a fitted effect of over 55% in size
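qHTS (up to 57 uM final) was run with 24 h compound exposure of reporter cells at 37 °C. Each well was multiplexed: SteadyGlo luminescence measured ATXN2-luciferase expression after a fluorogenic Gly-Phe-AFC viability readout (25 uM final).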
S2 tox – reduces viability in counter-screen for ATXN expression inhibitors. Potency, µM (titrated, usually from 56.7 µM), usual class: cytotoxic. S2 cells (HEK-293 line with an ATXN2-luciferase reporter) viability, CellTiter-Fluor protease fluorescence, 24 h. actives 0.49% (n = 400,000); note: nearly all actives have a fitted effect of over 40% in size
TDP1 cell noCPT – qHTS for Inhibitors of human tyrosyl-DNA phosphodiesterase 1 (TDP1): qHTS in cells in absence of CPT | actives 15% (n = 420,000) | Potency, µM (titrated, usually from 46.2 µM), actives largely listed as inhibitors | DT40 Tdp1-/- hTDP1 cells, no CPT, ATP luminescence, 48 h; note: nearly all actives have a fitted effect of over 55% in size
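Seeded 400 DT40-hTDP1 cells/well (vehicle DMSO, no 20 nM CPT); pinned compounds; ≥48 hr at 37 °C; CellTiter-Glo luminescence as viability measure.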
DT40 TDP1 CPT – growth inhibition of DT40 Tdp1-/-;hTDP1 cells with camptothecin (screen for TDP1 inhibitors). AID 686979. chicken DT40 Tdp1-/-;hTDP1 cells + 20 nM CPT, ATP luminescence, 48 h. actives 12% (n = 420,000). Potency, µM (top dose mostly 46.2 µM), most hits filed as inhibitors; note: nearly all actives have a fitted effect of over 55% in size
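Chicken DT40 Tdp1-/- cells complemented with human TDP1, 400 cells/well, exposed to compounds plus 20 nM camptothecin for at least 48 h at 37 C; viability read as ATP content by CellTiter-Glo luminescence.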
HepG2 tox – kills HepG2 cells in TGF-b inhibitor counter-screen | HepG2 CAGA-GFP viability, ATP luminescence, 18 h | Potency, µM (top dose mostly 46.1 µM), most hits filed as cytotoxic | actives 0.76% (n = 410,000)
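CellTiter-Glo luminescence gave cytotoxicity after 18 hours at 37 degrees C. The cells were HepG2 CAGA-GFP in 1% FBS DMEM, stimulated with 500 pg/mL TGF-beta after compound addition. %Activity was normalised to no-cell wells (complete cell-killing) and DMSO (no toxicity), and curves were fitted and classified.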
TGFb inhibitor – inhibitors of TGF-b signaling; Potency, µM (titrated, usually from 46.1 µM), actives largely listed as inhibitors; HepG2 CAGA-GFP TGF-b/SMAD3 reporter, GFP fluorescence, 18 h; TGF-beta stimulated, 500 pg/mL final; AID 588855; actives 1.2% (n = 410,000); note: nearly all actives have a fitted effect of over 65% in size
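Smad-responsive CAGA-GFP expression was quantified in HEPG2 cells exposed to compounds and 500 pg/mL final TGF-beta for 18 h at 37 degrees C; unstimulated wells defined full inhibition.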
Hits are given with their value; . = inactive; ? = inconclusive; / = no result given. Calls come from the whole dose curve; as a rule, active = well fitted curve in the direction sought with a large enough effect; inconclusive = small, poorly fitted or top-dose-only effect, or another doubt; inactive = no such curve, though single readings can be large; an effect the other way counts as inactive or inconclusive.

SMILES	ATXN2 expr inh	S2 tox	TDP1 cell noCPT	DT40 TDP1 CPT	HepG2 tox	TGFb inhibitor
O=C(O)c1cccc(N2C(=O)/C(=C/c3ccc(SCc4ccc(Cl)cc4)o3)SC2=S)c1	.	?	?	21µM	.	.
CCOC(=O)/C(=C(/C)N)C1CC(=O)NC1=O (stereo unspecified)	/	/	.	.	.	.
Cc1ccc(C)c(Cn2c(=O)cc(C)c3c(C)nn(-c4cccc(F)c4)c32)c1	.	.	.	.	.	.
COc1cc(N)c(Cl)cc1C(=O)OCC(=O)N1CCCCCC1	.	.	.	.	.	.
CCN1CCN(c2cc(C)c3cc(NC(=S)NCCCOC)ccc3n2)CC1	/	?	.	?	.	.
OCc1cn(-c2ccccc2)nc1-c1ccc(-c2nn(-c3ccccc3)cc2CO)cc1	.	.	10µM	?	.	.
COc1ccc(-c2cc([C@H]3[C@H]4C=CC[C@@H](C)[C@@H]4C(=O)N3Cc3ccccc3)ccc2F)cc1OC	.	.	13µM	23.1µM	.	?
COc1cccc(Cn2c(=O)c(-c3cn(C)c4ccccc34)nc3cnc(N4CCOCC4)nc32)c1	/	/	.	.	/	/
CC/C(=C\C(=O)c1cccnc1)Nc1ccc(C)c(C)c1	.	.	?	.	.	.
Cc1ccc(S(=O)(=O)N2CCC(c3ccncc3)CC2)c(C)c1	?	?	10.3µM	20.6µM	.	?
CCC(C)n1c(/C=C/c2ccccc2)nc2ccccc21 (stereo unspecified)	.	.	?	?	.	.
CCOC(=O)c1ccccc1NC(=O)c1cnc(N2CCOCC2)c2ccccc12	/	/	16µM	?	.	.
CC(C)C(N)c1csc(Nc2ccc(C(=O)c3ccccc3)cc2)n1 (stereo unspecified)	?	?	?	?	.	?
Cc1ccc(C(=O)CNc2nc3c(c(=O)[nH]c(=O)n3C)n2Cc2ccccc2)cc1	.	.	?	?	.	.
Cc1ccc2c(c1)c(C)c(C)n2CC(O)CN1CCCCC1C (stereo unspecified)	.	?	?	?	.	.
CCn1cc2nc(SCC(=O)Nc3ccc(C)cc3)n(Cc3ccc(C)cc3)c(=O)c2n1	.	?	13µM	21µM	.	.
COc1cccc(-c2sc3ccc(OC)cc3c2-c2cnc(N3CCOCC3)nc2)c1	.	.	.	.	/	/
COc1cccc(N2CC(NC(=O)C3CC3)CC2=O)c1 (stereo unspecified)	/	/	.	.	.	.
CCCC(NCC(O)COc1ccc(-c2ccccc2)cc1)c1ccccc1 (stereo unspecified)	18.9µM	?	4.11µM	7.31µM	.	?
O=c1onc2cnc3ccccc3n12	/	/	13µM	?	/	/
OC(c1ccc(F)c(F)c1)c1nc(-c2csc3ccccc23)cs1 (stereo unspecified)	.	.	?	23µM	.	?
Cc1cccc(NC(=O)Cn2c(O)c(N=NC(N)=S)c3ccccc32)c1	.	.	15µM	23µM	.	?
CCOC(=O)COc1ccc(S(=O)(=O)NCc2ccncc2)cc1	.	.	?	?	.	.
CCOC(=O)c1c2c(n(Cc3ccccc3)c1C)C(=O)C(=O)c1ccccc1-2	19µM	15µM	1.2µM	0.58µM	.	?
COc1ccc(NC(=O)CN(c2ccc([N+](=O)[O-])cc2)S(=O)(=O)c2ccccc2)cc1	.	.	?	?	.	?
SMILES	ATXN2 expr inh	S2 tox	TDP1 cell noCPT	DT40 TDP1 CPT	HepG2 tox	TGFb inhibitor
COc1cc2c(cc1OC)C(c1cccs1)N(C(=O)c1cccc(S(=O)(=O)N(C)C)c1)CC2 (stereo unspecified)	.	.	?	23.1µM	.	.
Cc1ccccc1NC(=O)Nc1nc(CN(C)C)cs1	.	.	.	.	.	.
COc1ccc(CC(=O)Nc2ccc(-c3noc(-c4ccc(Cl)cc4)n3)cc2)cc1	?	?	?	5.17µM	.	.
O=[N+]([O-])c1cc(S(=O)(=O)C(F)(F)F)ccc1Sc1nc2ccccc2[nH]1	?	?	7.31µM	7.31µM	.	?
CC1=C(C(=O)N(C)C)CC(CC(=O)NCc2ccco2)C(=O)N1CCC1=CCCCC1 (stereo unspecified)	.	.	.	.	.	.
COc1ccc(NC(=O)c2ccco2)cc1NC(=O)c1ccccc1	.	.	?	.	.	.
C[C@H]1CN=C(N(C)C)N1CCC1CCCCC1	.	.	16µM	?	.	.
COc1cccc(-c2cnc3c(NC(C)=O)cc(-c4cccc(C(=O)N(C)C)c4)cn23)c1	.	?	?	?	.	.
Cc1ccc(S(=O)(=O)N2CCCc3cc(NC(=O)c4ccc(C(C)(C)C)cc4)ccc32)cc1	.	.	3.7µM	4.1µM	.	.
COc1ccc(C(C(=O)Nc2ccc3c(c2)OCO3)N(C)C(=O)Cc2c[nH]c3ccccc23)cc1 (stereo unspecified)	.	.	?	18.4µM	.	?
CCOC(=O)c1cccc(NC(=O)/C=C/c2ccc([N+](=O)[O-])cc2)c1	.	.	8.2µM	14.6µM	.	?
CCC(CC)NCC(O)COc1ccc(Br)cc1 (stereo unspecified)	?	.	20.6µM	?	.	.
COc1cccc(C2=CC(c3ccccc3F)n3ncc(C(=O)Nc4ccc(C)cc4)c3N2)c1 (stereo unspecified)	.	.	16µM	?	.	.
O=C(c1ccc(Cl)c(Cl)c1)N1CCN(c2ccccn2)CC1	.	.	.	.	.	.
CCCNc1nc2c(c(=O)n(C)c(=O)n2C)n1CCCc1ccccc1	.	.	18.4µM	13µM	.	.
COc1ccc(NCC(=O)Nc2cccc(S(=O)(=O)N3CCCC3)c2)cc1Cl	?	?	13µM	?	.	?
COc1cccc(-c2nn(-c3ccccc3)cc2CN(C)C(C)c2ccon2)c1 (stereo unspecified)	.	.	?	?	.	.
Cc1cc(C)cc(-n2c(SCC(=O)NC3CCCCC3)nc3c([nH]c4ccccc43)c2=O)c1	.	.	?	16µM	.	.
O=C(O)c1c(C(=O)O)c(-c2ccc(Cl)c(Cl)c2)n2c1CSC2	.	.	.	.	.	.
COC(=O)c1ccccc1NC(=O)CN(c1c(C)cccc1C)S(C)(=O)=O	.	.	?	?	.	.
O=C(/C=C/c1cccnc1)c1ccccc1O	/	.	?	?	.	.
COc1cc(Cl)c(C)cc1NC(=O)CC(c1ccc(F)cc1)N1Cc2ccccc2C1=O (stereo unspecified)	/	/	18µM	23µM	.	.
CC(C)(C)NNC(=S)Nc1cccc(F)c1	.	?	15µM	?	.	?
Cc1ccc(NC(=O)c2cc(-c3cccs3)nc3ccccc23)c(C)c1	.	.	?	.	.	.

Screens as filed in PubChem.
